LAP4 TOR yeast = modulators of LAP4-GFP expression in yeast, primary screen, S. cerevisiae, multiplex flow cytometry, MLPCN library. hit rate 0.34% among 320,000. AID 2023, 2009. GFP response vs DMSO, % at 10 µM. 3 h; median GFP as percent of DMSO wells;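 active = GFP response vs DMSO above a set limit, about the screen mean plus 3 SD, cut at about 150% in these data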
RPL19A-GFP yeast = RPL19A-GFP expression modulators in yeast, primary screen, cell-based, S. cerevisiae, multiplex flow cytometry, MLPCN | hit rate 0.3% among 330,000 | percent response vs DMSO, % at 10 µM | S. cerevisiae RPL19A-GFP strain, 3 h; stronger effect = lower value;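 active = percent response vs DMSO below 50%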;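 also: median channel GFP fluorescence of the barcoded RPL19A-GFP strain; lower means less RPL19A-GFP as with rapamycin TOR inhibition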
AGP1-GFP MLPCN = modulators of AGP1-GFP expression in yeast TOR pathway, primary screen, cell-based, multiplex flow cytometry, S. cerevisiae, MLPCN library; hit rate 0.02% among 320,000; AID 2066, 2009; 3 h; GFP as percent of DMSO wells; GFP response vs DMSO, % at 10 µM;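 active = GFP response relative to DMSO above a set limit, near screen average plus 3 SD, cut at about 150% in these data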;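 also: median GFP channel fluorescence of the gated AGP1 strain per well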
CIT2 TOR yeast = modulators of CIT2-GFP expression in yeast, primary screen, S. cerevisiae, GFP fusion, multiplex flow cytometry, MLPCN library; hit rate 0.065% among 320,000; S. cerevisiae CIT2-GFP strain, 3 h; 100 means same as DMSO wells; AID 2029, 2009; GFP response vs DMSO, % at 10 µM;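 active = GFP response relative to DMSO above a set limit, near the screen mean plus 3 SD, cut at about 150% in these data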;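 also: ratio of well median GFP fluorescence to mean of DMSO wells on the plate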
VLA-4 inh = inhibition in human VLA-4 binding assay, primary screen, VLA-4 allosteric modulator project, MLPCN library, flow cytometry, VLA-4 expressing cells | Integrin alpha-4 (Homo sapiens), P13612 | hit rate 0.2% among 330,000 | ligand binding flow cytometry | AID 2557, 2010 | inhibition, % (about 7 µM as worked out from the volumes in the protocol); in the data active = inhibition above about 50%
MEP2-GFP yeast = modulators of MEP2-GFP levels in yeast, primary screen, S. cerevisiae, multiplex flow cytometry, MLPCN library; GFP response vs DMSO, % at 10 µM; hit rate 0.51% among 330,000; S. cerevisiae MEP2-GFP strain, 3 h; 100% = DMSO control level;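 active = GFP response versus DMSO above a set limit, roughly screen mean plus 3 SD, cut at about 180% in these data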;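 also: median GFP fluorescence of the barcode-gated MEP2-GFP cells per well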
VLA-4 allo CP = retest of VLA-4 allosteric modulators, confirmation, cell-based, cherry-picked plates, U937, HUTS-21 LIBS antibody. hit rate 2% among 1,300. inhibition, % at 6.7 µM. shares compounds with VLA-4 inh. U937 cells, HUTS-21 LIBS mAb binding, flow cytometry; LDV ligand present at threefold Kd; in the data active = inhibition above about 40%
Numbers stand for hits. This is a sample that favours compounds with a hit; in the whole collection about 1.1% have one here.

How did O=C(NC1CCCCC1)c1ccc(S(=O)(=O)NCc2ccco2)cc1 do in these assays?
LAP4 TOR yeast: inactive; RPL19A-GFP yeast: inactive; AGP1-GFP MLPCN: inactive; CIT2 TOR yeast: inactive; VLA-4 inh: 52; MEP2-GFP yeast: inactive; VLA-4 allo CP: inactive

Results for CCOc1ccccc1NC(=O)c1csc(C)c1C ?
LAP4 TOR yeast: inactive; RPL19A-GFP yeast: inactive; AGP1-GFP MLPCN: inactive; CIT2 TOR yeast: inactive; VLA-4 inh: inactive; MEP2-GFP yeast: inactive

What do the screens show for `Nc1ccn([C@@H]2O[C@H](CO)[C@@H](O)[C@@H]2O)c(=O)n1`?
LAP4 TOR yeast: inactive; RPL19A-GFP yeast: inactive; AGP1-GFP MLPCN: inactive; CIT2 TOR yeast: inactive; VLA-4 inh: 53; MEP2-GFP yeast: inactive; VLA-4 allo CP: inactive

Results for COc1ccc(NC(=O)c2ccccc2NC(=O)COc2ccccc2)cc1 ?
LAP4 TOR yeast: inactive; RPL19A-GFP yeast: inactive; AGP1-GFP MLPCN: inactive; CIT2 TOR yeast: inactive; VLA-4 inh: inactive; MEP2-GFP yeast: inactive

Results for Cc1ccc(NC(=O)CSc2nn(-c3ccccc3)c(=S)s2)cc1S(=O)(=O)N(C)C ?
LAP4 TOR yeast: inactive; RPL19A-GFP yeast: inactive; AGP1-GFP MLPCN: inactive; CIT2 TOR yeast: inactive; VLA-4 inh: inactive; MEP2-GFP yeast: inactive; VLA-4 allo CP: inactive

What do the screens show for `CC(C)(C)c1ccc(C(=O)NCCCN2CCN(CCCNC(=O)c3ccc(C(C)(C)C)cc3)CC2)cc1`?
LAP4 TOR yeast: inactive; RPL19A-GFP yeast: inactive; AGP1-GFP MLPCN: inactive; CIT2 TOR yeast: inactive; VLA-4 inh: inactive; MEP2-GFP yeast: inactive; VLA-4 allo CP: inactive

How did CCO[C@@H]1OC(C(=O)Nc2ccccc2)=C[C@H](C)[C@H]1CCCO do in these assays?
LAP4 TOR yeast: inactive; RPL19A-GFP yeast: inactive; AGP1-GFP MLPCN: inactive; CIT2 TOR yeast: inactive; VLA-4 inh: inactive; MEP2-GFP yeast: inactive; VLA-4 allo CP: inactive

How did CC(=O)N(C(C)=O)c1ccc2nc(C)[nH]c(=O)c2c1 do in these assays?
LAP4 TOR yeast: inactive; RPL19A-GFP yeast: inactive; AGP1-GFP MLPCN: inactive; CIT2 TOR yeast: inactive; VLA-4 inh: inactive; MEP2-GFP yeast: inactive

Results for CS(=O)(=O)c1cccc(C(=O)NCc2ccc(F)cc2)c1 ?
LAP4 TOR yeast: inactive; RPL19A-GFP yeast: inactive; AGP1-GFP MLPCN: inactive; CIT2 TOR yeast: inactive; VLA-4 inh: 93; MEP2-GFP yeast: inactive; VLA-4 allo CP: inactive

How did CC(C)c1ccccc1OCC(=O)Nc1ccc2[nH]ncc2c1 do in these assays?
LAP4 TOR yeast: inactive; RPL19A-GFP yeast: inactive; AGP1-GFP MLPCN: inactive; CIT2 TOR yeast: inactive; VLA-4 inh: inactive; MEP2-GFP yeast: inactive
